# Source: PubChem BioAssay
# Sampled rows, rich in hits. Any-hit rate of the full collection: about 6.7%.
# Pf Dd2 inh: inhibitors of Plasmodium falciparum Dd2 growth | activity change, % at 10 µM | P. falciparum Dd2 growth, SYBR Green, 72 h; active compounds read low | 2.3% of 94,000 active; in the data active = activity change below about -80%; inconclusive = no clear call, values can overlap the other calls
# T cruzi growth-1: T. cruzi proliferation inhibition | 5.9% of 77,000 active | inhibition, % at 8.34 µM | T. cruzi beta-gal in NIH3T3, GalScreen luminescence, 90 h;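 active = mean inhibition above about 93%, with at least 55% of replicates each passing it, limit read from the data, passing the limit was not always enough; inconclusive = only one of those two conditions holds; inactive = neither condition holds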
# C diff HTS: inhibitors of Clostridium difficile growth; AID 1259249; Clostridium difficile clinical isolate growth, OD600, 24 h; active compounds read low; growth activity, negative = inhibition, % at 16 µg/mL (by protocol); 0.25% of 86,000 active;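 active = mean growth activity at or below -80% and every replicate also at or below -80%; inconclusive = mean at or below -80% but some replicate above -80%; inactive = mean growth activity above -80%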;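 note: 0% = DMSO wells and -100% = levofloxacin 16 µg/mL wells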
# T cruzi growth-2: Trypanosoma cruzi proliferation inhibition. inhibition, % at 8.35 µM. shares compounds with T cruzi growth-1. 72% of 5,600 active. T. cruzi beta-gal in NIH3T3, GalScreen luminescence, 90 h. AID 651739;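 active = mean replicate inhibition above about 95% and at least 55% of replicates individually reaching it, limit read from the data; inconclusive = only one of the two criteria is met; inactive = neither criterion is met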
# T cruzi growth-3: inhibitors of T. cruzi proliferation; shares compounds with T cruzi growth-1; T. cruzi beta-gal in NIH3T3, GalScreen luminescence, 90 h; inhibition, % at 2.09 µM; 21% of 5,600 active;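 active = mean inhibition above about 95%, with at least 55% of replicates also reaching it, limit read from the data; inconclusive = meets just one of the two conditions; inactive = meets neither condition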;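 note: plate controls were neutral control median for no effect and positive control median for full effect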
# 3T3 cytotox: cytotoxicity in mouse NIH/3T3 fibroblasts. shares compounds with T cruzi growth-1. NIH/3T3 viability, CellTiter-Glo ATP luminescence, 90 h. cytotoxicity (signal decrease), % at 8.35 µM. 14% of 5,600 active. AID 651742;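 active = mean signal decrease across replicates above about 35% based on untreated-well scatter, with enough replicates individually passing, limit read from the data; inconclusive = no rule stated though some were filed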;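 note: 0% = median of neutral control wells and 100% = median of positive control wells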
# NIH3T3 tox 2: kills mouse NIH/3T3 fibroblasts; inhibition, % at 24.9 µM; 56% of 5,600 active; AID 651744; NIH/3T3 viability, CellTiter-Glo ATP luminescence, 90 h; shares compounds with T cruzi growth-1;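 active = mean loss of cell viability signal at or above a set limit, and enough replicates individually reaching it; inconclusive = meets only the mean limit or only the replicate share; inactive = meets neither condition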;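 note: 0% = median of neutral control wells and 100% = median of positive control wells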
# * hit, by the source's call; u = inconclusive; x = no result shown.
SMILES,Pf Dd2 inh,T cruzi growth-1,C diff HTS,T cruzi growth-2,T cruzi growth-3,3T3 cytotox,NIH3T3 tox 2
C[C@H]1CN([C@@H](C)CO)C(=O)c2cccc(N(C)C)c2O[C@H]1CN(C)Cc1ccc(C(=O)Nc2ccccc2N)cc1,-74.9,93.7,-1.7,x,x,x,x
C[C@@H]1CCCCO[C@H](CN(C)C(=O)Nc2cccc3ccccc23)[C@H](C)CN([C@H](C)CO)C(=O)c2cc(N(C)C)ccc2O1,-53.2,99.0*,2.5,96.5*,22.5,10.9,12.8
O=C(CN1CCOCC1)N1CCCCN2[C@H](CO)[C@H](c3ccc(/C=C/c4ccccc4)cc3)[C@H]2C1,-70.5,99.9*,-4.8,96.6*,62.3,24.5,105.1*
CO[C@H]1CN(C)C(=O)c2cc(NC(=O)Nc3ccccc3F)ccc2OC[C@@H](C)N(CC2CC2)C[C@@H]1C,-33.0,35.5,x,x,x,x,x
Cc1ccc(S(=O)(=O)Nc2ccc3c(c2)C(=O)N([C@H](C)CO)C[C@H](C)[C@@H](CN(C)C(=O)Nc2cccc4ccccc24)OCCCC[C@H](C)O3)cc1,-72.0,99.4*,-0.7,110.3*,104.8*,-28.1,-9.0
O=C(NCC[C@H]1CC[C@@H](NC(=O)C2CCC2)[C@H](CO)O1)c1cnccn1,-5.6,184.5*,-2.6,56.3,4.7,-7.1,10.2
COc1cccc(NC(=O)N2CC(=O)N3[C@H](CO)[C@H](c4ccc(C#CCC5CCCC5)cc4)[C@@H]3C2)c1,-25.9,x,51.5,x,x,x,x
C[C@@H]1CCCCO[C@@H](CN(C)S(=O)(=O)c2ccc(Cl)cc2)[C@H](C)CN([C@H](C)CO)C(=O)c2cc(NS(=O)(=O)c3ccc(Cl)cc3)ccc2O1,-62.1,62.1,0.7,x,x,x,x
C[C@H](CO)N1C[C@H](C)[C@H](CN(C)Cc2ccc(C(=O)Nc3ccccc3N)cc2)Oc2c(NC(=O)C3CCOCC3)cccc2C1=O,-13.6,86.0,-2.0,x,x,x,x
O=C(NCC[C@@H]1CC[C@H](NS(=O)(=O)c2ccc(Cl)cc2)[C@H](CO)O1)c1ccc2c(c1)OCO2,-19.5,9.7,-1.7,x,x,x,x
O=C(C[C@@H]1C[C@H]2c3cc(NC(=O)Nc4ccccc4)ccc3O[C@H]2[C@H](CO)O1)NCCN1CCCCC1,-11.7,-76.2,-3.1,x,x,x,x
C[C@@H]1CCCCO[C@H](CN(C)CC2CCCCC2)[C@H](C)CN([C@H](C)CO)C(=O)c2cc(NC(=O)CCC(F)(F)F)ccc2O1,-23.3,18.4,9.8,x,x,x,x
C[C@@H]1CN([C@H](C)CO)S(=O)(=O)c2ccc(C#CCN(C)C)cc2O[C@H]1CN(C)S(=O)(=O)c1cccc(F)c1,-18.0,x,1.9,x,x,x,x
CC(=O)N1CC2(C1)[C@@H](c1ccccc1)[C@@H](CO)N2C(=O)c1ccncc1,56.0,x,0.6,x,x,x,x
Cc1ccc(-c2ccc([C@H]3[C@@H](CO)N4C(=O)CN(C(=O)Nc5cccc(F)c5)C[C@@H]34)cc2)cc1,-40.4,x,11.3,x,x,x,x
O=C(NCC[C@@H]1CC[C@H](NS(=O)(=O)c2ccc(F)cc2)[C@@H](CO)O1)Nc1ccc(F)cc1,-3.1,x,2.2,x,x,x,x
CN(C)C(=O)C[C@H]1CC[C@H]2[C@@H](COc3ccc(NC(=O)C4CCOCC4)cc3C(=O)N2C)O1,10.7,-49.7,0.9,x,x,x,x
C[C@@H]1CN([C@@H](C)CO)C(=O)c2cccc(NC(=O)C3CC3)c2O[C@H]1CN(C)C(=O)Nc1ccc(F)cc1,-6.9,107.6*,-4.3,96.2*,77.3,24.9,20.7
COc1ccccc1S(=O)(=O)N1CC[C@@H]2[C@@H](CO)Nc3ccc(-c4ccc(C#N)cc4)cc3[C@@H]21,17.1,27.7,2.5,x,x,x,x
C[C@H](CO)N1C[C@H](C)[C@H](CN(C)C(=O)Nc2cccc3ccccc23)OCCCC[C@H](C)Oc2ccc(N(C)C)cc2C1=O,-58.9,58.9,-12.3,x,x,x,x
C[C@@H]1CN([C@@H](C)CO)C(=O)c2cccc(NC(=O)c3ccncc3)c2O[C@@H]1CN(C)Cc1ccc(C(=O)Nc2ccccc2N)cc1,-35.0,u,-2.2,89.1,48.2,21.2,67.3*
COc1cccc(S(=O)(=O)N(C)C[C@H]2Oc3cc(C#CCN(C)C)ccc3S(=O)(=O)N([C@@H](C)CO)C[C@@H]2C)c1,-56.0,108.2*,-4.7,113.5*,66.9,-1.6,5.3
C[C@H]1CN([C@@H](C)CO)C(=O)c2cc(NC(=O)Nc3cccc4ccccc34)ccc2O[C@@H]1CN(C)Cc1ccc(Cl)c(Cl)c1,-23.8,101.4,-2.5,x,x,x,x
C[C@@H]1CCCCO[C@@H](CN(C)S(=O)(=O)c2ccc(Cl)cc2)[C@H](C)CN([C@H](C)CO)C(=O)c2cc(NC(=O)Cc3ccccc3)ccc2O1,-78.4,115.7*,1.9,105.0*,102.8*,-28.0,18.0
Cc1noc(C)c1NC(=O)Nc1ccc2c(c1)C(=O)N([C@H](C)CO)C[C@H](C)[C@@H](CN(C)C(=O)Nc1ccc(C(F)(F)F)cc1)OCCCC[C@H](C)O2,-76.7,70.0,-0.1,x,x,x,x
C[C@H](CO)N1C[C@H](C)[C@@H](CN(C)S(=O)(=O)c2cccs2)Oc2c(NC(=O)c3cnccn3)cccc2C1=O,-7.5,11.0,6.5,x,x,x,x
